From PubChem BioAssay (Tox21)
Results filed as inconclusive are left out. Calls of active or inactive are those of the source. The call rests on the fitted dose curve; in most records, active means well fitted curve in the direction sought with a large enough effect in the repeat runs; inconclusive means weak or mixed curves; inactive means no such curve, though single readings can be large; an effect the other way counts as inactive or inconclusive.

assay: A CellTox Green Cytotoxicity Assay to monitor cytotoxicity in HEK293 cells - 24 hour (AID 1224875); conditions: CellTox Green fluorescence, hits give high values; series mostly up to 76.8 µM; activity change: at the top concentration; further: nearly all actives have a fitted effect of over 45% in size
Outline: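 Dead-cell fluorescence measured kinetically: asymmetric cyanine dye, HEK293, 600 cells/well, 5 h settle, 23 nL cpd/DMSO, 37 C, reads 0–40 h every 8 h.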
On the % scale 0 is the no-effect control and ±100 the full control effect.

Row | SMILES | activity change
1 | CCCn1cc[n+](C)c1C | -10.2% (inactive)
2 | O=C(O)c1cn(C2CC2)c2cc(N3CCNCC3)c(F)cc2c1=O | -2.6% [at 35.3 µM] (inactive)
3 | NC(CCC(=O)O)C(=O)O (stereo not drawn) | 17.8% (inactive)
4 | CCN[C@H]1C[C@H](C)S(=O)(=O)c2sc(S(N)(=O)=O)cc21 | 0.901% [at 35.3 µM] (inactive)
5 | Nc1ccn([C@@H]2O[C@H](CO)[C@@H](O)C2(F)F)c(=O)n1 | -1.58% [at 35.3 µM] (inactive)
6 | O=C1CCCCCCCCCCCCCCO1 | 7.73% (inactive)
7 | CC(=O)O[C@@]12CO[C@@H]1C[C@H](O)[C@@]1(C)C(=O)[C@H](O)C3=C(C)[C@@H](OC(=O)[C@H](O)[C@@H](NC(=O)OC(C)(C)C)c4ccccc4)C[C@@](O)([C@@H](OC(=O)c4ccccc4)[C@H]21)C3(C)C | -3.34% [at 35.3 µM] (inactive)
8 | CC(=O)c1ccc2ccccc2c1 | -0.62% (inactive)
9 | Cc1ccc(C(=O)c2ccc(CC(=O)O)n2C)cc1 | -4.11% [at 35.3 µM] (inactive)
10 | COC(=O)C1=C(C)NC(C)=C(C(=O)OC(C)C)C1c1cccc2nonc12 (stereo not drawn) | -5.11% [at 35.3 µM] (inactive)
11 | CCOC(=O)COc1cc(-n2ncc(C(F)(F)F)c(C)c2=O)c(F)cc1Cl | -0.213% (inactive)
12 | COC(=O)Nc1ccc(Cl)c(Cl)c1 | -16.9% (inactive)
13 | NC(=O)N1c2ccccc2CC(=O)c2ccccc21 | -15.2% [at 35.3 µM] (inactive)
14 | CC(CC=O)CC(C)(C)C (stereo not drawn) | 1.88% (inactive)
15 | CC1=C(C/C=C(\C)CCC[C@H](C)CCC[C@H](C)CCCC(C)C)C(=O)c2ccccc2C1=O | -7.97% [at 35.3 µM] (inactive)
16 | Cc1c(N)c(=O)n(-c2ccccc2)n1C | -4.52% [at 35.3 µM] (inactive)

assay: A CellTox Green Cytotoxicity Assay to monitor cytotoxicity in HepG2 cells - 16 hour (AID 1224876); conditions: CellTox Green fluorescence; series mostly up to 76.8 µM; cytotoxicity increase: at the top concentration; further: nearly all actives have a fitted effect of over 45% in size
Outline: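 First, HepG2 cells (600/well) mixed with reagent were plated; second, after 5 h at 37 C they received compounds via pintool; third, fluorescence was measured at 0 h through 40 h at 8 h intervals.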

Row | SMILES | cytotoxicity increase
17 | Cc1cc(C)c(N=Nc2c(O)c(S(=O)(=O)O)cc3cc(S(=O)(=O)O)ccc23)cc1C | 0.0418% [at 6.97 µM] (inactive)
18 | COc1cc2c(cc1OC)-c1cc3ccc(OC)c(OC)c3c[n+]1CC2 | 2.2% (inactive)
19 | CC(C)CC(C)(N)C#N (stereo not drawn) | 0.584% (inactive)
20 | NCCCC[C@H](N[C@@H](CCc1ccccc1)C(=O)O)C(=O)N1CCC[C@H]1C(=O)O | 0.205% [at 35.3 µM] (inactive)
21 | CNCCO | -1.5% (inactive)
22 | CCCCS(=O)(=O)N[C@@H](Cc1ccc(OCCCCC2CCNCC2)cc1)C(=O)O | -8.49% [at 35.3 µM] (inactive)
23 | Cc1nc(C2CCCCC2)c(-c2ccc(S(N)(=O)=O)c(F)c2)o1 | 6.08% [at 35.3 µM] (inactive)
24 | CCN[C@@H]1C[C@H](N)[C@@H](OC2OC(CN)=CCC2N)[C@H](O)[C@H]1O[C@H]1OC[C@](C)(O)[C@H](NC)[C@H]1O (stereo partly drawn) | -0.147% [at 0.29 µM] (inactive)
25 | O=S(=O)(O)c1cccc2c(S(=O)(=O)O)cccc12 | 0.348% (inactive)
26 | COc1ccnc(CS(=O)c2nc3cc(OC(F)F)ccc3[nH]2)c1OC (stereo not drawn) | 0.184% (inactive)
27 | C[N+]1(C)[C@@H]2CC(OC(=O)[C@H](CO)c3ccccc3)C[C@H]1[C@@H]1O[C@@H]12 (stereo partly drawn) | -13.8% [at 35.3 µM] (inactive)
28 | CC[N+](CC)(CC)CCOc1cccc(OCC[N+](CC)(CC)CC)c1OCC[N+](CC)(CC)CC | -12.1% [at 35.3 µM] (inactive)
29 | C1CCC2=NCCCN2CC1 | 5.02% (inactive)
30 | CCOc1ccccc1OCC | -9.27% (inactive)
31 | C=C(C)C(=O)OCCOCCOCCOCCOC(=O)C(=C)C | -8.35% (inactive)
32 | CCOC(=O)C1=NOC(c2ccccc2)(c2ccccc2)C1 | -0.13% (inactive)
33 | CCCn1cc[n+](C)c1C | -2.08% (inactive)
34 | O=C(O)c1cn(C2CC2)c2cc(N3CCNCC3)c(F)cc2c1=O | 3.88% [at 35.3 µM] (inactive)
35 | NC(CCC(=O)O)C(=O)O (stereo not drawn) | 7.84% (inactive)
36 | CCN[C@H]1C[C@H](C)S(=O)(=O)c2sc(S(N)(=O)=O)cc21 | -0.218% [at 35.3 µM] (inactive)
37 | Nc1ccn([C@@H]2O[C@H](CO)[C@@H](O)C2(F)F)c(=O)n1 | 11.7% [at 35.3 µM] (inactive)
38 | O=C1CCCCCCCCCCCCCCO1 | 12.8% (inactive)
39 | CC(=O)O[C@@]12CO[C@@H]1C[C@H](O)[C@@]1(C)C(=O)[C@H](O)C3=C(C)[C@@H](OC(=O)[C@H](O)[C@@H](NC(=O)OC(C)(C)C)c4ccccc4)C[C@@](O)([C@@H](OC(=O)c4ccccc4)[C@H]21)C3(C)C | 4.49% [at 35.3 µM] (inactive)
40 | COC(=O)C1=C(C)NC(C)=C(C(=O)OC(C)C)C1c1cccc2nonc12 (stereo not drawn) | -5.88% [at 35.3 µM] (inactive)
41 | CCOC(=O)COc1cc(-n2ncc(C(F)(F)F)c(C)c2=O)c(F)cc1Cl | -7.48% (inactive)
42 | COC(=O)Nc1ccc(Cl)c(Cl)c1 | -15.3% (inactive)
43 | NC(=O)N1c2ccccc2CC(=O)c2ccccc21 | -2.32% [at 35.3 µM] (inactive)
44 | CC(CC=O)CC(C)(C)C (stereo not drawn) | -6.58% (inactive)
45 | CC1=C(C/C=C(\C)CCC[C@H](C)CCC[C@H](C)CCCC(C)C)C(=O)c2ccccc2C1=O | -0.311% [at 35.3 µM] (inactive)

assay: qHTS RealTime-Glo MT Cell Viability Assay in HepG2 cells - 32 hour (AID 1224877); conditions: RealTime-Glo luminescence; series mostly up to 76.8 µM; activity change, negative = cytotoxic: at the top concentration; further: nearly all actives have a fitted effect of over 55% in size
Outline: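 Cell number in HepG2 cultures estimated from NanoLuc luminescence generated by metabolic reduction of a prosubstrate by living cells. The homogeneous, nonlytic format allowed repeated reads at 0, 8, 16, 24, 32 and 40 h of compound exposure.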

Row | SMILES | activity change, negative = cytotoxic
46 | Cc1cc(C)c(N=Nc2c(O)c(S(=O)(=O)O)cc3cc(S(=O)(=O)O)ccc23)cc1C | -2.9% [at 6.97 µM] (inactive)
47 | c1ccc(CCc2ccccc2)cc1 | 1.43% (inactive)
48 | COc1cc2c(cc1OC)-c1cc3ccc(OC)c(OC)c3c[n+]1CC2 | -7.83% (inactive)
49 | CC1OC1C1CCC2(C)OC2C1 (stereo not drawn) | 0.91% (inactive)
50 | C=COCC1CCC(COC=C)CC1 (stereo not drawn) | 2.92% (inactive)
51 | CC(C)CC(C)(N)C#N (stereo not drawn) | 1.47% (inactive)
52 | NCCCC[C@H](N[C@@H](CCc1ccccc1)C(=O)O)C(=O)N1CCC[C@H]1C(=O)O | 2.93% [at 35.3 µM] (inactive)
53 | CNCCO | 0.764% (inactive)
54 | CCCCS(=O)(=O)N[C@@H](Cc1ccc(OCCCCC2CCNCC2)cc1)C(=O)O | 2.1% [at 35.3 µM] (inactive)
55 | Cc1cccc(C)c1NC(=O)CC12CCCN1CCC2 | 1.71% [at 35.3 µM] (inactive)
56 | Cc1nc(C2CCCCC2)c(-c2ccc(S(N)(=O)=O)c(F)c2)o1 | -11% [at 35.3 µM] (inactive)
57 | CCN[C@@H]1C[C@H](N)[C@@H](OC2OC(CN)=CCC2N)[C@H](O)[C@H]1O[C@H]1OC[C@](C)(O)[C@H](NC)[C@H]1O (stereo partly drawn) | 1.75% [at 0.29 µM] (inactive)
58 | O=S(=O)(O)c1cccc2c(S(=O)(=O)O)cccc12 | 1.97% (inactive)
59 | COc1ccnc(CS(=O)c2nc3cc(OC(F)F)ccc3[nH]2)c1OC (stereo not drawn) | -0.214% (inactive)
60 | C1CCC2=NCCCN2CC1 | -0.214% (inactive)
61 | CCCCCCCCCC[N+](C)(C)[O-] | -0.312% (inactive)
62 | CCOc1ccccc1OCC | 0.667% (inactive)

Row | SMILES | activity change, negative = cytotoxic
63 | C=C(C)C(=O)OCCOCCOCCOCCOC(=O)C(=C)C | 1.04% (inactive)
64 | CCOC(=O)C1=NOC(c2ccccc2)(c2ccccc2)C1 | 1.52% (inactive)
65 | O=C(O)c1cn(C2CC2)c2cc(N3CCNCC3)c(F)cc2c1=O | 1.23% [at 35.3 µM] (inactive)
66 | NC(CCC(=O)O)C(=O)O (stereo not drawn) | -7.39% (inactive)
67 | CCN[C@H]1C[C@H](C)S(=O)(=O)c2sc(S(N)(=O)=O)cc21 | 4.02% [at 35.3 µM] (inactive)
68 | Nc1ccn([C@@H]2O[C@H](CO)[C@@H](O)C2(F)F)c(=O)n1 | -4.73% [at 35.3 µM] (inactive)
69 | O=C1CCCCCCCCCCCCCCO1 | 0.142% (inactive)
70 | CC(=O)O[C@@]12CO[C@@H]1C[C@H](O)[C@@]1(C)C(=O)[C@H](O)C3=C(C)[C@@H](OC(=O)[C@H](O)[C@@H](NC(=O)OC(C)(C)C)c4ccccc4)C[C@@](O)([C@@H](OC(=O)c4ccccc4)[C@H]21)C3(C)C | -16% [at 35.3 µM] (inactive)
71 | CC(=O)c1ccc2ccccc2c1 | 1.03% (inactive)
72 | Cc1ccc(C(=O)c2ccc(CC(=O)O)n2C)cc1 | 0.827% [at 35.3 µM] (inactive)
73 | CCOC(=O)COc1cc(-n2ncc(C(F)(F)F)c(C)c2=O)c(F)cc1Cl | -0.878% (inactive)
74 | COC(=O)Nc1ccc(Cl)c(Cl)c1 | 0.901% (inactive)
75 | NC(=O)N1c2ccccc2CC(=O)c2ccccc21 | 1.13% [at 35.3 µM] (inactive)
76 | CC(CC=O)CC(C)(C)C (stereo not drawn) | 1.14% (inactive)
77 | CC1=C(C/C=C(\C)CCC[C@H](C)CCC[C@H](C)CCCC(C)C)C(=O)c2ccccc2C1=O | -0.439% [at 35.3 µM] (inactive)
78 | Cc1c(N)c(=O)n(-c2ccccc2)n1C | 0.101% [at 35.3 µM] (inactive)
